Test results: PubChem BioAssay AID1159580 (chemical genetic matrix, 2015)
Out of some 5,500 compounds screened, about 2,000 (36%) were called active. Inconclusive results (about 18%) are left out. Some of the results follow. Values without a mark were called inactive. Rule as the data show it: active = normalized growth mostly below about 0.91 (no sharp cut-off); inconclusive = no clear call, values can overlap the other calls; inactive = mostly above about 0.92.

Assay: chemical genetic growth profiling, strain panel (AID 1159580);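 also: tested at 20 µM; growth read once vehicle control cultures reached saturation at 30 °C; 1 = growth at the plate median or of vehicle wells; lower values mean less growth of the strain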
Conditions: growth OD

O=C(O)CN(CC(=O)O)Cc1cc2c(-c3ccccc3C(=O)O)c3cc(CN(CC(=O)O)CC(=O)O)c(=O)cc-3oc2cc1O
normalized growth (S. cerevisiae deletion strains, locus YJR043C, strain POL32, hits give low values): 1.01 | normalized growth (S. cerevisiae deletion strains, locus YJR075W, strain HOC1, hits give low values): 1.03 | normalized growth (S. cerevisiae deletion strains, locus YKL009W, strain mrt4, hits give low values): 1.02 | normalized growth (S. cerevisiae deletion strains, locus YKL068W, hits give low values): 1.01 | normalized growth (S. cerevisiae deletion strains, locus YKL085W, strain MDH1 (second series), hits give low values): 1.01 | normalized growth (S. cerevisiae deletion strains, locus YKL085W, strain MDH1, hits give low values): 1.01 | normalized growth (S. cerevisiae deletion strains, locus YKL160W, strain elf1, hits give low values): 0.96 | normalized growth (S. cerevisiae deletion strains, locus YKL190W, strain CNB1, hits give low values): 1.01 | normalized growth (S. cerevisiae deletion strains, locus YKR001C, strain vps1, hits give low values): 1.02 | normalized growth (S. cerevisiae deletion strains, locus YKR026C, strain gcn3, hits give low values): 0.986 | normalized growth (S. cerevisiae deletion strains, locus YKR091W, strain srl3, hits give low values): 0.965 | normalized growth (S. cerevisiae deletion strains, locus YLL001W, strain dnm1, hits give low values): 0.984 | normalized growth (S. cerevisiae deletion strains, locus YLL026W, hits give low values): 0.987 | normalized growth (S. cerevisiae deletion strains, locus YLL041C, strain sdh2, hits give low values): 0.974 | normalized growth (S. cerevisiae deletion strains, locus YLR027C, strain aat2, hits give low values): 0.969 | normalized growth (S. cerevisiae deletion strains, locus YLR039C, strain RIC1, hits give low values): 1.05 | normalized growth (S. cerevisiae deletion strains, locus YLR058C, strain SHM2, hits give low values): 1 | normalized growth (S. cerevisiae deletion strains, locus YLR102C, strain apc9, hits give low values): 1.03 | normalized growth (S. cerevisiae deletion strains, locus YLR221C, strain rsa3, hits give low values): 0.984 | normalized growth (S. cerevisiae deletion strains, locus YLR258W, strain gsy2, hits give low values): 0.967 | normalized growth (S. cerevisiae deletion strains, locus YLR262C, strain YPT6 (second series), hits give low values): 0.817 (active) | normalized growth (S. cerevisiae deletion strains, locus YLR262C, strain YPT6, hits give low values): 1.06 | normalized growth (S. cerevisiae deletion strains, locus YLR268W, strain sec22, hits give low values): 1.01 | normalized growth (S. cerevisiae deletion strains, locus YLR320W, strain mms22, hits give low values): 0.973 | normalized growth (S. cerevisiae deletion strains, locus YLR330W, strain CHS5, hits give low values): 1.01 | normalized growth (S. cerevisiae deletion strains, locus YLR342W, strain FKS1 (second series), hits give low values): 1 | normalized growth (S. cerevisiae deletion strains, locus YLR342W, strain FKS1, hits give low values): 0.964 | normalized growth (S. cerevisiae deletion strains, locus YLR357W, strain rsc2, hits give low values): 0.896 | normalized growth (S. cerevisiae deletion strains, locus YLR370C, strain arc18, hits give low values): 0.964 | normalized growth (S. cerevisiae deletion strains, locus YLR371W, strain rom2, hits give low values): 1.02 | normalized growth (S. cerevisiae deletion strains, locus YLR384C, strain iki3, hits give low values): 0.973 | normalized growth (S. cerevisiae deletion strains, locus YLR418C, strain cdc73, hits give low values): 1.03 | normalized growth (S. cerevisiae deletion strains, locus YML016C, strain PPZ1, hits give low values): 1.01 | normalized growth (S. cerevisiae deletion strains, locus YML032C, strain rad52, hits give low values): 1.03 | normalized growth (S. cerevisiae deletion strains, locus YML120C, strain ndi1, hits give low values): 0.968 | normalized growth (S. cerevisiae deletion strains, locus YML124C, strain tub3, hits give low values): 1.02 | normalized growth (S. cerevisiae deletion strains, locus YMR058W, strain fet3, hits give low values): 0.466 (active) | normalized growth (S. cerevisiae deletion strains, locus YMR078C, strain ctf18, hits give low values): 1.03 | normalized growth (S. cerevisiae deletion strains, locus YMR125W, strain sto1, hits give low values): 1.01 | normalized growth (S. cerevisiae deletion strains, locus YMR129W, hits give low values): 0.964 | normalized growth (S. cerevisiae deletion strains, locus YMR205C, strain PFK2, hits give low values): 0.989 | normalized growth (S. cerevisiae deletion strains, locus YMR223W, strain ubp8, hits give low values): 1 | normalized growth (S. cerevisiae deletion strains, locus YMR231W, strain pep5, hits give low values): 0.942 | normalized growth (S. cerevisiae deletion strains, locus YMR263W, strain SAP30, hits give low values): 1.02 | normalized growth (S. cerevisiae deletion strains, locus YMR307W, strain GAS1, hits give low values): 0.947 | normalized growth (S. cerevisiae deletion strains, locus YNL067W, strain RPL9B, hits give low values): 1.03 | normalized growth (S. cerevisiae deletion strains, locus YNL071W, strain lat1, hits give low values): 0.973 | normalized growth (S. cerevisiae deletion strains, locus YNL128W, strain TEP1, hits give low values): 0.96 | normalized growth (S. cerevisiae deletion strains, locus YNL153C, strain GIM3, hits give low values): 0.998 | normalized growth (S. cerevisiae deletion strains, locus YNL209W, strain ssb2, hits give low values): 0.911 (active) | normalized growth (S. cerevisiae deletion strains, locus YNL233W, strain BNI4, hits give low values): 0.994 | normalized growth (S. cerevisiae deletion strains, locus YNL248C, strain rpa49, hits give low values): 1.02 | normalized growth (S. cerevisiae deletion strains, locus YNL250W, strain rad50, hits give low values): 1.01 | normalized growth (S. cerevisiae deletion strains, locus YNL271C, strain bni1, hits give low values): 1.01 | normalized growth (S. cerevisiae deletion strains, locus YNL298W, strain CLA4, hits give low values): 1.04 | normalized growth (S. cerevisiae deletion strains, locus YNL307C, strain MCK1, hits give low values): 1.03 | normalized growth (S. cerevisiae deletion strains, locus YNL322C, strain KRE1 (second series), hits give low values): 0.967 | normalized growth (S. cerevisiae deletion strains, locus YNL322C, strain KRE1, hits give low values): 1.01 | normalized growth (S. cerevisiae deletion strains, locus YNR049C, strain mso1, hits give low values): 0.956 | normalized growth (S. cerevisiae deletion strains, locus YNR052C, strain pop2, hits give low values): 1.02 | normalized growth (S. cerevisiae deletion strains, locus YOL006C, strain TOP1, hits give low values): 1 | normalized growth (S. cerevisiae deletion strains, locus YOL012C, strain htz1): 1.12 | normalized growth (S. cerevisiae deletion strains, locus YOL147C, strain pex11, hits give low values): 1.02 | normalized growth (S. cerevisiae deletion strains, locus YOR001W, strain rrp6, hits give low values): 0.939 | normalized growth (S. cerevisiae deletion strains, locus YOR061W, strain CKA2, hits give low values): 1 | normalized growth (S. cerevisiae deletion strains, locus YOR069W, strain VPS5, hits give low values): 1.01 | normalized growth (S. cerevisiae deletion strains, locus YOR070C, strain gyp1, hits give low values): 0.986 | normalized growth (S. cerevisiae deletion strains, locus YOR080W, strain dia2, hits give low values): 0.947 | normalized growth (S. cerevisiae deletion strains, locus YOR083W, strain WHI5, hits give low values): 0.958 | normalized growth (S. cerevisiae deletion strains, locus YOR106W, strain vam3, hits give low values): 0.773 (active) | normalized growth (S. cerevisiae deletion strains, locus YOR136W, strain idh2, hits give low values): 1.02 | normalized growth (S. cerevisiae deletion strains, locus YOR144C, strain elg1, hits give low values): 1.02 | normalized growth (S. cerevisiae deletion strains, locus YOR184W, strain ser1, hits give low values): 1.03 | normalized growth (S. cerevisiae deletion strains, locus YOR265W, strain rbl2, hits give low values): 0.984 | normalized growth (S. cerevisiae deletion strains, locus YOR270C, strain vph1, hits give low values): 0.764 (active) | normalized growth (S. cerevisiae deletion strains, locus YOR290C, strain snf2, hits give low values): 0.904 | normalized growth (S. cerevisiae deletion strains, locus YOR316C, strain cot1, hits give low values): 1.02 | normalized growth (S. cerevisiae deletion strains, locus YPL051W, strain arl3, hits give low values): 0.867 (active) | normalized growth (S. cerevisiae deletion strains, locus YPL055C, strain LGE1, hits give low values): 0.974 | normalized growth (S. cerevisiae deletion strains, locus YPL078C, strain atp4, hits give low values): 0.939 | normalized growth (S. cerevisiae deletion strains, locus YPL106C, strain sse1, hits give low values): 0.87 | normalized growth (S. cerevisiae deletion strains, locus YPL240C, strain hsp82, hits give low values): 0.971 | normalized growth (S. cerevisiae deletion strains, locus YPL241C, strain CIN2, hits give low values): 0.987 | normalized growth (S. cerevisiae deletion strains, locus YPR119W, strain clb2, hits give low values): 1.02 | normalized growth (S. cerevisiae deletion strains, locus YPR141C, strain kar3, hits give low values): 1.02 | normalized growth (S. cerevisiae deletion strains, locus YPR163C, strain tif3, hits give low values): 1.01 | normalized growth (S. cerevisiae deletion strains, locus YPR167C, strain met16, hits give low values): 1.03 | normalized growth (S. cerevisiae deletion strains, strain wtn01, hits give low values): 1.01 | normalized growth (S. cerevisiae strains, strain wild type, hits give low values): 0.999
